# Data: the supplement of paper PMC6555819
# System: PPARg:RXRa 30nM:10nM, anti-RXR (NR concentration 30 nM, RXRa partner concentration 10 nM)
# Experiment: PBM binding z-score (relative to random genomic background probes); higher = stronger binding; sequences stand for … in GC…GCGATTGACAGCGTAGAATGAAGG
# Summary of the method: (§1)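 Scanned fluorescence from custom Agilent 4×180K protein-binding microarrays was regression-normalized. Binding z-scores use random background probes as reference. Ligand-free nuclear receptor dimers were incubated on the arrays for 1 h and detected with antibodies against each partner (one per run).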
row,Sequence,PBM binding z-score
1,CCTGCTACGTCAATGGTCAGCTAAAGCAGCTCGC,-0.833
2,ACTATTAGTTGACTTAGGGCGACCGATACGACGC,0.295
3,ATCTCTAGGTAAACTTCAGTGAAAGATCGATAGA,0.397
4,CTACCAAGGTGAACACGGTCGTTGATTACTATTC,-0.147
5,ATCTCTAGGTTACCAAGTTCAGTGAATGCCGAAC,0.559
6,CCTAGGAGGACAGAAGGTCAGAGCTGTCCGCTTT,-0.108
7,AGTCAAAGTTCAGGACGAGGTGACGTAAAGCACG,2.14
8,CCTACTGGTCCATTCAGAGGTCATTGATCATATG,0.224
9,ACTATTAGTTGGCTTAGGGCAACCGATACGACGC,0.0765
10,TCTGCTAGGTCAACGATGGTGAGCTAATCTGCTA,1.74
11,ATATGTAGGTTACATCCGTGTCATTCAGGCTATG,1.88
12,ACTATTGGTTGACTTAGGGCAACCGATACGACGC,0.181
13,GCTAGCAGGCCATTTGGGTCACGCAATGACGGGC,0.36
14,CGTCAAAGTTCAAGGTAACGTATCAGAAAGCAGC,1.86
15,CGTCAAAGTTCAACTAAGGTATCGTAAAGCACGC,2.02
16,CCTTACGCGTCACTCCAGGTTATAGCATCGGAGT,-0.223
17,CCTCGGAGGACAGAATGTCAGAGCTGTCCGCTTT,-0.655
18,CCGACTGGGGCAAAAGGTTACCATAAGCCAGCCC,3.64

# System: PPARg:RXRa 90nM:30nM, anti-RXR (NR concentration 90 nM, RXRa partner concentration 30 nM)
# Experiment: as above
# Summary of the method: as §1
row,Sequence,PBM binding z-score
1,TCAAGTTGGTCAAAGGTCACACACTCGAAATGCG,10.6
2,ACTAGCAGGCCAAGGATCACTCAAGATTAGTCCG,2.55
3,ACTTACGGGTCAGCGAGGTTATAGCACGCGTATA,2.59
4,TCTATCAGTTGATTAGGGCAACCGAAACAGCGGA,2.54
5,CCTTACGGGTCACTCCAGGTTATGGCATCGGAGT,2.67
6,CCTTACGGGTCAAGGTTACAGCACGGGTGGTACG,3.87
7,CGTCCAAGGTCAAGGTCAGTGACAGAGACTCGAA,4.82
8,ATCTCTAGGGAAAGTTCAGTGAAAGATCGATAGA,1.51
9,ACAGACAGGTGATGAAGGTAACCCAGGCTATCAT,-0.204
10,TCATATAGGTAAATGCGAGGTGAAAGTCCGATCT,3.07
11,CAAACTAGGTCACAGAGGTCAAAGGCCGTGCGTA,8.58
12,CCTAGTTGGTGAGGAGGTCACACACCGGATATGA,2.31
13,CCTGCTAGGTCATGGTCAGCTAATCTACAGTATG,1.97
14,ATATGTAAGTTACATCCGGGTCATTCAGGCTATG,1.01
15,TCTTGTAGATCAGCAGGTTAAGACAGCTGGCCAA,2.02
16,TCTGCTAGGTCATTTGGTCAGCTAACGAGCTGCC,2.37
17,CCTACTGGGCCACGAAAGGTCAGTGATTCAGTGA,2.79
18,CCTACTGGGCCAAGGTCATTTATCAGTCAAAGCA,3.57
19,ATATGTAGGTTACATCCGGGTCCTTCAGGCTATG,3.63
20,AGAATGAGGTTATACGTAGATTAGGGAAGAAAGT,1.76

row,Sequence,PBM binding z-score
1,CCTAGTTGGTCAAGGTCAGACACGCTATAGGTAC,1.73
2,TGATTGAGGTTAAAGATCAGGGAACGTGGCGTCG,5.94
3,CCTGCTACGTCAATGGTCAGCTAAAGCAGCTCGC,-0.566
4,ACTATTAGTTGACTTAGGGCGACCGATACGACGC,0.183
5,ATCTCTAGGTAAACTTCAGTGAAAGATCGATAGA,0.45
6,CTACCAAGGTGAACACGGTCGTTGATTACTATTC,0.147
7,ATCTCTAGGTTACCAAGTTCAGTGAATGCCGAAC,0.955
8,CCTAGGAGGACAGAAGGTCAGAGCTGTCCGCTTT,1.7
9,AGTCAAAGTTCAGGACGAGGTGACGTAAAGCACG,4.25
10,CCTACTGGTCCATTCAGAGGTCATTGATCATATG,1.05
11,ACTATTAGTTGGCTTAGGGCAACCGATACGACGC,0.0615
12,TCTGCTAGGTCAACGATGGTGAGCTAATCTGCTA,2.39
13,ATATGTAGGTTACATCCGTGTCATTCAGGCTATG,3.27
14,ACTATTGGTTGACTTAGGGCAACCGATACGACGC,0.103
15,GCTAGCAGGCCATTTGGGTCACGCAATGACGGGC,0.648
16,CGTCAAAGTTCAAGGTAACGTATCAGAAAGCAGC,3.65
17,CGTCAAAGTTCAACTAAGGTATCGTAAAGCACGC,4.5
18,CCTTACGCGTCACTCCAGGTTATAGCATCGGAGT,-0.192
19,CCTCGGAGGACAGAATGTCAGAGCTGTCCGCTTT,-1.09
20,CCGACTGGGGCAAAAGGTTACCATAAGCCAGCCC,5.79
